Measurements as given in ChEMBL document CHEMBL1961873, “Compounds: GSK PKIS; Assays: Nanosyn kinase panel” (2012).

What was measured:
[1] = target: T1, Ephrin type-B receptor 2 (Homo sapiens) (UniProt P29323); conditions: at 1 µM
T1 sequence (whole entry): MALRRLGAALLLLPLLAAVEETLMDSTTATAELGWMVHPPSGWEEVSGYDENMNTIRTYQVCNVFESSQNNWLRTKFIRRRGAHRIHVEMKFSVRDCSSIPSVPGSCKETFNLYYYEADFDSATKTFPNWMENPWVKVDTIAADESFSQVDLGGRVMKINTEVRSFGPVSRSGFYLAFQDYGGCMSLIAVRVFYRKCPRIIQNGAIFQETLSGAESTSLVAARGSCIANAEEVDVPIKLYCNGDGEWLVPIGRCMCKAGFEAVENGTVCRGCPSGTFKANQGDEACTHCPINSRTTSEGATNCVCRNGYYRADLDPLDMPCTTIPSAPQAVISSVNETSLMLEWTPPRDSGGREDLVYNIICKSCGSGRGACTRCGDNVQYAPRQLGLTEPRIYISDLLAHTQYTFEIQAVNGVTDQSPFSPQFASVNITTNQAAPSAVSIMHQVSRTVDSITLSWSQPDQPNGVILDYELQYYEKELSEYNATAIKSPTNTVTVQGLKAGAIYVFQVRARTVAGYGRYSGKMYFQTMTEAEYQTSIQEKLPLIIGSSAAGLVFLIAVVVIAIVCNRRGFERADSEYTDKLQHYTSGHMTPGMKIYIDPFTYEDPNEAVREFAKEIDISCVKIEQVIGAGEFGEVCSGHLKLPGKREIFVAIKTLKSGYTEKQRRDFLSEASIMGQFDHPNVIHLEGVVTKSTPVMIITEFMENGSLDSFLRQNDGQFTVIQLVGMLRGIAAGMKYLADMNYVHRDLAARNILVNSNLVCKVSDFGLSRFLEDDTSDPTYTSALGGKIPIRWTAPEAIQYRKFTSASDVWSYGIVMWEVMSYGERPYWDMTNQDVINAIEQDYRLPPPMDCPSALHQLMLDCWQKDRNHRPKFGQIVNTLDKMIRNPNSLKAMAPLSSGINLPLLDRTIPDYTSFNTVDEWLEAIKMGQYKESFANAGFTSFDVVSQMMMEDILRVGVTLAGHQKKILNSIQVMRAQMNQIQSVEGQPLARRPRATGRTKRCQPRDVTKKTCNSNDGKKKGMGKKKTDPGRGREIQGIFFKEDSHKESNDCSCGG

[2] = target: T2, Ephrin type-B receptor 3 (Homo sapiens) (UniProt P54753); conditions: at 0.1 µM
T2 sequence (whole entry): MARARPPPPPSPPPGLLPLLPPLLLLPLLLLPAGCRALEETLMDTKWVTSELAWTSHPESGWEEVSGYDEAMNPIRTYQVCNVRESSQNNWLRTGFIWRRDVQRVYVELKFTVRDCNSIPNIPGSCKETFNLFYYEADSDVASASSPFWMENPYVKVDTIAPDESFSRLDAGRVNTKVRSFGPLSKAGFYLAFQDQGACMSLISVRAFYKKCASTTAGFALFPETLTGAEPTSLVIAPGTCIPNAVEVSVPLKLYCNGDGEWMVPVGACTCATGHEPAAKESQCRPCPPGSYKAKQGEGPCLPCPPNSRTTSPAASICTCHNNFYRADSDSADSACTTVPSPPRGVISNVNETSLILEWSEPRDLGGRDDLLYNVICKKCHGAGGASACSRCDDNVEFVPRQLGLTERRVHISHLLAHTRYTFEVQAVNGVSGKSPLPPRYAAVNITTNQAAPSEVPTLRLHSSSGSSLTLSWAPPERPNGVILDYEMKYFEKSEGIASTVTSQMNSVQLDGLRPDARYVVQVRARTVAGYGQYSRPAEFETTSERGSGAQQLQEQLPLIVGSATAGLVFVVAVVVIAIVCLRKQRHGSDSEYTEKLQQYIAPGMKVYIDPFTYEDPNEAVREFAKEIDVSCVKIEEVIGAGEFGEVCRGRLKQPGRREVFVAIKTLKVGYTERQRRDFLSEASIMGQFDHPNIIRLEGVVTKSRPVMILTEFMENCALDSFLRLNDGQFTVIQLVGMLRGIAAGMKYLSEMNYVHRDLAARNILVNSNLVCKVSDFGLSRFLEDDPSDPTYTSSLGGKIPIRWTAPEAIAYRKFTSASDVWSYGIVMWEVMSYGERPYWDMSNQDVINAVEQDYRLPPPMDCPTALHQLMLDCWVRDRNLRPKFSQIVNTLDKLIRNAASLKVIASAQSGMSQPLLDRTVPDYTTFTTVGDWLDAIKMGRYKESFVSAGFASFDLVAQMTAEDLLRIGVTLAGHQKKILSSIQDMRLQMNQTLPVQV

[3] = target: T2, Ephrin type-B receptor 3 (Homo sapiens); conditions: at 1 µM
[4] = target: T3, Ephrin type-B receptor 4 (Homo sapiens) (UniProt P54760); conditions: at 0.1 µM
T3 sequence (whole entry): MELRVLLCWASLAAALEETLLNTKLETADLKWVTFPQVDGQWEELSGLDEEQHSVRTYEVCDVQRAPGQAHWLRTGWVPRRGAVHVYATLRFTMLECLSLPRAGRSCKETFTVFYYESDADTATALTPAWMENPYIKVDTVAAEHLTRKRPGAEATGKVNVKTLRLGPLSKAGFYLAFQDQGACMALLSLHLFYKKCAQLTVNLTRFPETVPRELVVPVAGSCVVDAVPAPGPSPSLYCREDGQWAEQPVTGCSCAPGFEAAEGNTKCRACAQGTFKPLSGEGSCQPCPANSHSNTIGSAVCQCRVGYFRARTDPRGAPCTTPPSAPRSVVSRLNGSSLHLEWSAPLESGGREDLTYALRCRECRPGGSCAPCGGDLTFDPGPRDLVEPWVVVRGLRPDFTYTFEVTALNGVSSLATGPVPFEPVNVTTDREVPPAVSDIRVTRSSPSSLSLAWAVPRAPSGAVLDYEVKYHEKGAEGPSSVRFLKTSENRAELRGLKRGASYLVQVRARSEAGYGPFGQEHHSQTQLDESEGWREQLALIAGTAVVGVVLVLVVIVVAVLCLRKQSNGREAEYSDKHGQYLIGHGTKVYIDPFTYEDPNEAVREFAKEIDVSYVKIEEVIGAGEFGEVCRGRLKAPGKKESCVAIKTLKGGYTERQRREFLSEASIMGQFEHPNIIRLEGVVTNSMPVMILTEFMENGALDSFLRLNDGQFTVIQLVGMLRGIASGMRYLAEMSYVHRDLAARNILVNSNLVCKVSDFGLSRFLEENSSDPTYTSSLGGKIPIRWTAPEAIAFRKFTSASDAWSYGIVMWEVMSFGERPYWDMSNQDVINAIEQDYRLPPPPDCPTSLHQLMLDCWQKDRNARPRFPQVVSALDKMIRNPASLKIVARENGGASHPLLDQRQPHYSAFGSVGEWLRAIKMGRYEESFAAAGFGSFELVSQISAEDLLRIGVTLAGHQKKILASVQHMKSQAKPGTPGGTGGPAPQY

[5] = target: T3, Ephrin type-B receptor 4 (Homo sapiens); conditions: at 1 µM
[6] = target: Receptor tyrosine-protein kinase erbB-2 (Homo sapiens) (UniProt P04626); conditions: at 0.1 µM
Chain of Receptor tyrosine-protein kinase erbB-2 (Homo sapiens) (P04626 whole entry): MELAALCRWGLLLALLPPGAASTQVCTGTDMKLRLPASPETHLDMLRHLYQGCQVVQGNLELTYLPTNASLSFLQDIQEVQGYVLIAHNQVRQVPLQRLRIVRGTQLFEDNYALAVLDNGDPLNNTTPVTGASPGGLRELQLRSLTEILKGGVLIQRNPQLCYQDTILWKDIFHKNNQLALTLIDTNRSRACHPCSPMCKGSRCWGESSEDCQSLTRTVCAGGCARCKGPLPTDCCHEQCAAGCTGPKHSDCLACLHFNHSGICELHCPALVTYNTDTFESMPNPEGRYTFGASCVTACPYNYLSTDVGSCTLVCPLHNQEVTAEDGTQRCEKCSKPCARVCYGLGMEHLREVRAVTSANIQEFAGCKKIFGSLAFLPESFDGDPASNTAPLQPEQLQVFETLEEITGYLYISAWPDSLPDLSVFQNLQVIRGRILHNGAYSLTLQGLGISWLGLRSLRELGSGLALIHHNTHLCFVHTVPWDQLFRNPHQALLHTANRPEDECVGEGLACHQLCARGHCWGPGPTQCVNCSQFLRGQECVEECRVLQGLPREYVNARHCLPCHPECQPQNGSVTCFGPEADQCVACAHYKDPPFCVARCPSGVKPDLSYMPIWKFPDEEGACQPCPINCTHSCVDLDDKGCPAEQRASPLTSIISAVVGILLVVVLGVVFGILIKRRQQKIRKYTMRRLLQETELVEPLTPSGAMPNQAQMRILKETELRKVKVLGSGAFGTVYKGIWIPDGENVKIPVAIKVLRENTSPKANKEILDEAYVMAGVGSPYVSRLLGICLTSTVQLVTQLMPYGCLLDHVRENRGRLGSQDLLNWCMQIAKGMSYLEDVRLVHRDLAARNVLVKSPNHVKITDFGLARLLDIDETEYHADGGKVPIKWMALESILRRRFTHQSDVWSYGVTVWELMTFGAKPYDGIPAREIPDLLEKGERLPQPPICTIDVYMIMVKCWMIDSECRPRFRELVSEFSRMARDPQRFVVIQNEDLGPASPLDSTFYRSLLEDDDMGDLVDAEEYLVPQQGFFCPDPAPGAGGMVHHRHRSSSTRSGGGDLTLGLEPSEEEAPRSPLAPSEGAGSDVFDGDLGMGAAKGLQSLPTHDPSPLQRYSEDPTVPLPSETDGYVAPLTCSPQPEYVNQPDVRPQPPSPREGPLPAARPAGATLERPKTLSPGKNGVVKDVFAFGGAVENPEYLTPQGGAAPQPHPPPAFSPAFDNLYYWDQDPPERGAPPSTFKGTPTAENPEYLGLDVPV

[7] = target: Receptor tyrosine-protein kinase erbB-2 (Homo sapiens) (UniProt P04626); conditions: at 1 µM
[8] = target: Receptor tyrosine-protein kinase erbB-4 (Homo sapiens) (UniProt Q15303); conditions: at 0.1 µM
[9] = target: Receptor tyrosine-protein kinase erbB-4 (Homo sapiens) (UniProt Q15303); conditions: at 1 µM
[10] = target: Tyrosine-protein kinase Fer (Homo sapiens) (UniProt P16591); conditions: at 0.1 µM
Chain of Tyrosine-protein kinase Fer (Homo sapiens) (P16591 whole entry, looked up): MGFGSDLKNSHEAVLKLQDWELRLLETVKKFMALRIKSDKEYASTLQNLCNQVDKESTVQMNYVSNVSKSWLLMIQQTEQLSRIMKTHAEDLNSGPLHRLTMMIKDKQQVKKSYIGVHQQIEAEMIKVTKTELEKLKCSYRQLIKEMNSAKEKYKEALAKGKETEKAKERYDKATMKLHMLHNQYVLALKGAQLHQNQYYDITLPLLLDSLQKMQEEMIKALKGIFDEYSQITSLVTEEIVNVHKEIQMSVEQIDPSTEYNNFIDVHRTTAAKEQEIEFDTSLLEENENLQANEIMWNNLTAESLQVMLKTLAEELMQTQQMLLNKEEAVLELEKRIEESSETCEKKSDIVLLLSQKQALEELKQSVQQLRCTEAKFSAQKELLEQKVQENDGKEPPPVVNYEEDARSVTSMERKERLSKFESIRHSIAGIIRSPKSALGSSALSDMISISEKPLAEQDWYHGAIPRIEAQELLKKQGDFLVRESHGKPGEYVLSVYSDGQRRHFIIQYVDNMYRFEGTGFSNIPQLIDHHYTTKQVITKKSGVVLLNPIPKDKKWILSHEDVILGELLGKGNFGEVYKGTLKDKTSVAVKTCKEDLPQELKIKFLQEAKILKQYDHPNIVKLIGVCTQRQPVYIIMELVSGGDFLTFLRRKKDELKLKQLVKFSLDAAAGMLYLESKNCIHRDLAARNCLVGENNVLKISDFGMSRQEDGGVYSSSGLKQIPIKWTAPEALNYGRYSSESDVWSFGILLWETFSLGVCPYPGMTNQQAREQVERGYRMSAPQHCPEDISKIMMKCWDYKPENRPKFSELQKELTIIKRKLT

[11] = target: Tyrosine-protein kinase Fer (Homo sapiens) (UniProt P16591); conditions: at 1 µM
[12] = target: Tyrosine-protein kinase Fes/Fps (Homo sapiens) (UniProt P07332); conditions: at 0.1 µM
Chain of Tyrosine-protein kinase Fes/Fps (Homo sapiens) (P07332 whole entry): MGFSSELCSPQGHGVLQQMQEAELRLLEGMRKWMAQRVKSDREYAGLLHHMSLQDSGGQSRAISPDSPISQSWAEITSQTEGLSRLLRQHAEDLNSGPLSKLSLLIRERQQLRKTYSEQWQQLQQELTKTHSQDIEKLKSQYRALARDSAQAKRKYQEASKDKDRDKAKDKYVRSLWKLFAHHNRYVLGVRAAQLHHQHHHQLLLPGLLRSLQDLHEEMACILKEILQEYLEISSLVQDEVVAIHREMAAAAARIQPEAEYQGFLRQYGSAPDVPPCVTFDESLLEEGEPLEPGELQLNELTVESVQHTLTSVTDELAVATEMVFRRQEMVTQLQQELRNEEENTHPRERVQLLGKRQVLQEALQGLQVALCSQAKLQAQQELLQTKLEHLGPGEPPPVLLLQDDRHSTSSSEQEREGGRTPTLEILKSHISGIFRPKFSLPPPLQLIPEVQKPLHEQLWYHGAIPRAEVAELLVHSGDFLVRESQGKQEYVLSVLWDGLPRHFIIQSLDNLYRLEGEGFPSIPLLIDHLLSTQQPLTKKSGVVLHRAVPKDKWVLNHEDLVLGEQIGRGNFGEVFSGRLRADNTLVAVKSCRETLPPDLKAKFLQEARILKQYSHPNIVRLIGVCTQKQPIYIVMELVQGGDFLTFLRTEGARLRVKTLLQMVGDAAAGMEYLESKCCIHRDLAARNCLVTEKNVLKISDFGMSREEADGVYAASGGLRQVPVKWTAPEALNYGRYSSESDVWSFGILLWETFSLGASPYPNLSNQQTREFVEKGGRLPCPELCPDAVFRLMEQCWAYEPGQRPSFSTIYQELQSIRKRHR

[13] = target: Tyrosine-protein kinase Fes/Fps (Homo sapiens) (UniProt P07332); conditions: at 1 µM
[14] = target: Fibroblast growth factor receptor 1 (Homo sapiens) (UniProt P11362); conditions: at 0.1 µM
Chain of Fibroblast growth factor receptor 1 (Homo sapiens) (P11362 22-822 limits assumed): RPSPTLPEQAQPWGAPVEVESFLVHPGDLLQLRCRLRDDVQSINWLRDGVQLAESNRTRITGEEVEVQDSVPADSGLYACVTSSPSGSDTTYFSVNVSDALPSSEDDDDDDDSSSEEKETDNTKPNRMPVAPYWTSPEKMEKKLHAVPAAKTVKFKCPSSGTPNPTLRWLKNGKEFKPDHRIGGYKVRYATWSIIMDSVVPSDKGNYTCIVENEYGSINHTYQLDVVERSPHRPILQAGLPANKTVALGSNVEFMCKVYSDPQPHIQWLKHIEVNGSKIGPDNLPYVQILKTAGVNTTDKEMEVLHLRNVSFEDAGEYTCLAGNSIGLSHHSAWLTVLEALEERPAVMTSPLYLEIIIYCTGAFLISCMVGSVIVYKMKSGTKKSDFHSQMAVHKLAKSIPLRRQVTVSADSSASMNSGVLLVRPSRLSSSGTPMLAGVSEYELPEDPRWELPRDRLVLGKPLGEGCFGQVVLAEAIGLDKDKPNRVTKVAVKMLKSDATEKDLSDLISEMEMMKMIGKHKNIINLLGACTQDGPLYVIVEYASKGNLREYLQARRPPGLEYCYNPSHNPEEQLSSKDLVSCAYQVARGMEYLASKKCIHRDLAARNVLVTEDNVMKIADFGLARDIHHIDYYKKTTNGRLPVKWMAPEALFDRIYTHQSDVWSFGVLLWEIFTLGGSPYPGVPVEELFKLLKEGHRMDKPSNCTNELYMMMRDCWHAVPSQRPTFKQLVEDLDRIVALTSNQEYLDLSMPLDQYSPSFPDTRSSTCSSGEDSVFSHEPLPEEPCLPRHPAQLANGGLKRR

[15] = target: Fibroblast growth factor receptor 1 (Homo sapiens) (UniProt P11362); conditions: at 1 µM
[16] = target: Fibroblast growth factor receptor 2 (Homo sapiens) (UniProt P21802); conditions: at 0.1 µM
Chain of Fibroblast growth factor receptor 2 (Homo sapiens) (P21802 22-821 limits assumed): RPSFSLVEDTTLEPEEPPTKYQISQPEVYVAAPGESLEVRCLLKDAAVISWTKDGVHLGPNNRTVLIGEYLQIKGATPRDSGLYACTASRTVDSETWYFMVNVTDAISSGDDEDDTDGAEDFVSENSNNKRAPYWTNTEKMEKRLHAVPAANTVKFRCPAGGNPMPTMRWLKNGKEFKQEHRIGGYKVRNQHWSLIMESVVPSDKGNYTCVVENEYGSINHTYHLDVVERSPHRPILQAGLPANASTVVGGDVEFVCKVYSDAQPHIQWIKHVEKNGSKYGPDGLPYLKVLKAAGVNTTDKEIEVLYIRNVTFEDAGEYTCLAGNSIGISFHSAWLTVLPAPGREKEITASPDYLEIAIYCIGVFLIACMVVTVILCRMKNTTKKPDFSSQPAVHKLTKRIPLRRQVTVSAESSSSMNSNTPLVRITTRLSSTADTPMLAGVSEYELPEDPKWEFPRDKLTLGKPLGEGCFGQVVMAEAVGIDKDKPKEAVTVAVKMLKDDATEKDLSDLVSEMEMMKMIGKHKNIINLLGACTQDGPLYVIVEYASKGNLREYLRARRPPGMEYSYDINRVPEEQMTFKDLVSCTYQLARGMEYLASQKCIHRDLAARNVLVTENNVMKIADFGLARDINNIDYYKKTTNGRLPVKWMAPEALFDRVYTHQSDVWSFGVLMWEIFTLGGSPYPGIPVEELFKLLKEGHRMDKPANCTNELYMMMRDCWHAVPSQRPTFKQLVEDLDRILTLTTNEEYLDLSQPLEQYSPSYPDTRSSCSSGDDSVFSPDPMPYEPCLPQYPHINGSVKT

[17] = target: Fibroblast growth factor receptor 2 (Homo sapiens) (UniProt P21802); conditions: at 1 µM
[18] = target: Fibroblast growth factor receptor 3 (Homo sapiens) (UniProt P22607); conditions: at 0.1 µM
[19] = target: Fibroblast growth factor receptor 3 (Homo sapiens) (UniProt P22607); conditions: at 1 µM
[20] = target: Fibroblast growth factor receptor 4 (Homo sapiens) (UniProt P22455); conditions: at 0.1 µM;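 also: values are mean percent inhibition of FGFR4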

Row | Structure (SMILES) | inhibition [1] | inhibition [2] | inhibition [3] | inhibition [4] | inhibition [5] | inhibition [6] | inhibition [7] | inhibition [8] | inhibition [9] | inhibition [10] | inhibition [11] | inhibition [12] | inhibition [13] | inhibition [14] | inhibition [15] | inhibition [16] | inhibition [17] | inhibition [18] | inhibition [19] | inhibition [20]
1 | CCc1cccc(NC(=O)Nc2ccc(Oc3ccc4nc(NC(=O)OC)[nH]c4c3)cc2)c1 | 63% | 6.29% | 3.66% | 15.7% | 27.5% | 0.27% | 7% | 9.67% | 15.3% | 3.85% | 1.84% | 0.9% | 0.62% | -3.46% | 3.26% | 3.25% | 8.89% | 3.09% | 6.95% | 4.21%
2 | COc1cc(C)c(NC(=O)CN(C)C)cc1Nc1nc(Nc2cccc(F)c2C(N)=O)c2cc[nH]c2n1 | 8.75% | 4.52% | 0.2% | 2.62% | 1.31% | 0.48% | -0.4% | 10.4% | 32.1% | 81.8% | 86.8% | 76.1% | 89% | 0.49% | 1.43% | 0.12% | 4.39% | 2.37% | 1.03% | -1.04%
3 | Cc1ccc(C(=O)NC2CCCCC2)cc1-c1ccc(C(=O)NCC2CC2)cc1 | 7.74% | 5.37% | 1.76% | 1.61% | 0.58% | -0.05% | -2.24% | 13.3% | 17.9% | 5.55% | 4.17% | 3.08% | 2.29% | 3.66% | 5.66% | 2.75% | 6.2% | 4.11% | 4.7% | -0.52%
4 | NS(=O)(=O)c1cccc(-c2ccc3c(NC(=O)C4CC4)n[nH]c3c2)c1 | -0.57% | -3.25% | -3.05% | -1.93% | -1.01% | -3.46% | -5.29% | -3.96% | -3.93% | 1.7% | 3.76% | -3.2% | -4% | 0.33% | -2.92% | -1.77% | -1.15% | -0.12% | 0.44% | 0.21%
5 | Fc1cccc(COc2ccc(Nc3ncnc4cc(-c5ccc[nH]5)sc34)cc2Cl)c1 | 6.05% | 0.75% | -2.49% | -1.44% | -2.14% | 0.71% | 15.2% | 36.5% | 68.5% | 1.94% | 2.81% | 1.96% | 1.5% | -1.92% | 4.48% | -1.83% | 0.05% | -1% | – | –
6 | COc1ccccc1Nc1ncc(-c2ccccc2)o1 | 10.8% | 2.82% | 3.43% | 1.6% | 5.33% | 0.38% | 6.93% | 8.18% | 15.7% | 4.02% | 11.2% | 4.25% | 3.85% | 8.72% | 5.99% | 6.35% | 13.7% | 6.19% | 13.1% | -2.79%
7 | COc1cc2c(cc1Nc1nc(N3CCc4ccccc43)c3cc[nH]c3n1)N(C(=O)CN(C)C)CC2 | 9.31% | 2.82% | 0.49% | 1% | 0.73% | 1.22% | -0.36% | 6.72% | 6.14% | 66.2% | 85.2% | 39.9% | 62.3% | 2.98% | -1.36% | 0.56% | 6.55% | 3.52% | 0.84% | -1.03%
